Test results as given in the supplement of paper PMC4206461.

What follows are molecules tested on Pseudomonas aeruginosa PA14 dppA1-A5 penta mutant + pBBR5.DppA1 (PA14_58350) (assay: respiration area under curve with compound as sole nitrogen source, 24 h (OmniLog AUC (arbitrary units)); higher = more respiration / better utilisation as nitrogen source, active = 2000 or more).
Experimental: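 Biolog Phenotype MicroArray plates PM6-PM8: each di/tripeptide is the sole nitrogen source. Tetrazolium reduction was read in the OmniLog for 24 h at 37°C and summarised as area under the respiration curve (arbitrary units). Values below 2000 count as no respiration. Strain is the SBP penta mutant complemented with DppA1 on a plasmid under its native promoter. Lys/His/Cys peptides are excluded.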

Compound | respiration area under curve
CC(C)C[C@H](NC(=O)[C@@H](N)CC(C)C)C(=O)O (plate: PM6) | 1870 (inactive)
CC(C)C[C@H](N)C(=O)N[C@@H](C)C(=O)O (plate: PM6) | 7500 (active)
CC(C)CC(N)C(=O)NC(CC(=O)O)C(=O)O (stereo not given) (plate: PM6) | 4660 (active)
CC(C)[C@H](N)C(=O)NCC(=O)O (plate: PM7) | 6900 (active)
NC(=O)CC[C@H](NC(=O)[C@@H](N)CC(=O)O)C(=O)O (plate: PM8) | 7700 (active)
CC(C)C[C@H](NC(=O)CN)C(=O)O (plate: PM6) | 969 (inactive)
CC(C)C[C@@H](N)C(=O)N[C@@H](Cc1ccc(O)cc1)C(=O)O (plate: PM8) | 21.2 (inactive)
NC(N)=NCCC[C@H](N)C(=O)N[C@@H](Cc1ccccc1)C(=O)O (plate: PM6) | 7570 (active)
NC(N)=NCCC[C@H](N)C(=O)N[C@@H](Cc1c[nH]c2ccccc12)C(=O)O (plate: PM6) | 7290 (active)
CC(C)[C@H](N)C(=O)N[C@@H](CC(N)=O)C(=O)O (plate: PM7) | 10400 (active)
N[C@@H](CO)C(=O)NCC(=O)O (plate: PM7) | 6260 (active)
NC(N)=NCCC[C@H](N)C(=O)N[C@@H](CC(=O)O)C(=O)O (plate: PM6) | 7970 (active)
CSCC[C@H](NC(=O)[C@@H](N)CO)C(=O)O (plate: PM7) | 2590 (active)
NCC(=O)N1CCC[C@H]1C(=O)O (plate: PM6) | 7310 (active)
CSCC[C@H](N)C(=O)N1CCC[C@H]1C(=O)O (plate: PM7) | 8590 (active)
CC(C)C[C@H](N)C(=O)N[C@@H](CC(N)=O)C(=O)O (plate: PM8) | 11100 (active)
C[C@H](NC(=O)CNC(=O)CN)C(=O)O (plate: PM8) | 4350 (active)
CC(C)C(N)C(=O)NC(CO)C(=O)O (stereo not given) (plate: PM8) | 6900 (active)
CC[C@H](C)[C@H](N)C(=O)N[C@H](C(=O)O)[C@@H](C)CC (plate: PM6) | 1010 (inactive)
CC[C@H](C)[C@H](N)C(=O)NCC(=O)O (plate: PM6) | 2560 (active)

Compound | respiration area under curve
CC(C)C(NC(=O)C1CCCN1)C(=O)O (stereo not given) (plate: PM8) | 5180 (active)
CSCC[C@H](N)C(=O)N[C@H](C(=O)O)C(C)C (plate: PM7) | 3360 (active)
N[C@@H](Cc1c[nH]c2ccccc12)C(=O)N[C@@H](Cc1c[nH]c2ccccc12)C(=O)O (plate: PM7) | 477 (inactive)
NC(N)=NCCC[C@H](N)C(=O)N[C@@H](CCC(=O)O)C(=O)O (plate: PM6) | 8440 (active)
CC[C@H](C)[C@H](N)C(=O)N[C@H](C(=O)O)C(C)C (plate: PM6) | 2860 (active)
CC(C)[C@H](N)C(=O)N[C@@H](Cc1ccccc1)C(=O)O (plate: PM8) | 5560 (active)
NCC(=O)NCC(=O)NCC(=O)O (plate: PM8) | 940 (inactive)
CC[C@H](C)[C@H](N)C(=O)N[C@@H](Cc1ccc(O)cc1)C(=O)O (plate: PM6) | 655 (inactive)
NC(=O)CC[C@H](NC(=O)[C@@H](N)CCC(N)=O)C(=O)O (plate: PM6) | 6630 (active)
NC(N)=NCCC[C@H](N)C(=O)N[C@@H](CO)C(=O)O (plate: PM6) | 7830 (active)
N[C@@H](Cc1ccc(O)cc1)C(=O)NCC(=O)O (plate: PM7) | 8600 (active)
CSCC[C@H](N)C(=O)N[C@@H](Cc1c[nH]c2ccccc12)C(=O)O (plate: PM7) | 2980 (active)
C[C@H](N)C(=O)N[C@@H](CC(=O)O)C(=O)O (plate: PM8) | 9070 (active)
CC(C)[C@@H](NC(=O)CN)C(=O)O (plate: PM8) | 0 (inactive)
CC(C)[C@H](N)C(=O)N[C@@H](CCCN=C(N)N)C(=O)O (plate: PM7) | 12100 (active)
C[C@H](O)[C@@H](NC(=O)CN)C(=O)O (plate: PM8) | 0 (inactive)
NCC(=O)N[C@@H](CC(N)=O)C(=O)O (plate: PM8) | 14300 (active)
C[C@H](N)C(=O)N[C@@H](Cc1ccccc1)C(=O)O (plate: PM6) | 6990 (active)
CC[C@H](C)[C@H](NC(=O)[C@@H](N)Cc1ccc(O)cc1)C(=O)O (plate: PM8) | 6990 (active)
C[C@@H](O)[C@H](N)C(=O)N[C@@H](CCCN=C(N)N)C(=O)O (plate: PM7) | 14200 (active)
